Reference: PubChem BioAssay AID652208 (Broad Institute, 2013)
Measured potencies and affinities stand elsewhere. Active and inactive are the calls of the source.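 How the source made its calls: active means Loss of cell signal with fitted half-effect dose at or below twice the top valid tested dose; inconclusive means Poor fit, or flat fit from -70 to -30 percent; inactive means Half-effect above limit, rising signal, or flat within 30 percent.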

Experiment: HEK293T cell cytotoxicity, dose response, cytotoxicity control for HIV Vif inhibitor project, cherry-picks (AID 652208);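 further: 0% = median neutral control wells and -100% = median staurosporine control wells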
Conditions: HEK293T viability, CellTiter-Glo luminescence, 24 h; series mostly up to 26 µM; activity change, negative = cytotoxicity: at the top concentration
In the case of `COc1cc(-c2cnc3c(NC=O)cc(-c4ccccc4)cn23)cc(OC)c1OC`, the “activity change, negative = cytotoxicity” value is reported as -9.14% (inactive). In the case of `CN(C)c1ccc(/C=C/C(=O)c2ccc3c(c2)OCO3)cc1`, the “activity change, negative = cytotoxicity” value is reported as -23.4% (inactive). With `CN(C)c1ccc(C(O)Cc2nc3ccccc3n2C)cc1` (stereo not drawn) the “activity change, negative = cytotoxicity” value was -0.368% (inactive). For `Cc1ccc2c(c1)N(CC(=O)NCC1CCCO1)C(=O)C(C(C)C)O2` (stereo not drawn), the “activity change, negative = cytotoxicity” value was 1.69% (inactive). With `O=C1S/C(=C/c2ccc(N3CCOCC3)o2)C(=O)N1Cc1c(F)cccc1Cl` the “activity change, negative = cytotoxicity” value was -15.8% (inactive). For `Cc1ccc(S(=O)(=O)NC(=O)Nn2c(C)nnc2C)cc1`, the “activity change, negative = cytotoxicity” value was -11.6% (inactive). In the case of `COc1cccc(NC(=O)CSc2nnc(Cc3ccc(OC)c(OC)c3)o2)c1`, the “activity change, negative = cytotoxicity” value is reported as 8.72% (inactive). In the case of `COc1ccc(-c2cc(C(=O)Nc3ccc4c(c3)OCO4)no2)cc1`, the “activity change, negative = cytotoxicity” value is reported as -13.5% (inactive). With `COc1cc(OC)cc(C(=O)N[C@H](C(=O)Nc2ccc3c(c2)OCO3)C(C)C)c1` the “activity change, negative = cytotoxicity” value was 6.27% (inactive). In the case of `CCC(C)NC(=O)Cn1c(=O)n(-c2ccccc2)c(=O)c2ccc(C(=O)NCc3ccco3)cc21` (stereo not drawn), the “activity change, negative = cytotoxicity” value is reported as -1.22% (inactive). With `O=C(Nc1ccc2c(c1)nc1n2CCOC1)c1ccccc1` the “activity change, negative = cytotoxicity” value was -17.4% (inactive). In the case of `O=C1/C(=C/c2ccc(N3CCCC3)cc2)NC(=S)N1C1CC1`, the “activity change, negative = cytotoxicity” value is reported as 3.52% (inactive). For `COc1cc(C(C)=O)ccc1OCC(=O)NCC1(N2CCCCC2)CCCCC1`, the “activity change, negative = cytotoxicity” value was -8.55% (inactive). In the case of `CCOc1ccc(C(=O)c2cc([N+](=O)[O-])ccc2N2CCOCC2)cc1`, the “activity change, negative = cytotoxicity” value is reported as -13.8% (inactive). In the case of `CCOC(=O)c1nc(Nc2ccc(C(=O)OC)cc2)c2ccccc2n1`, the “activity change, negative = cytotoxicity” value is reported as -17.9% (inactive). With `COCCNC(=O)c1nn2c(C(F)(F)F)cc(-c3ccccc3)nc2c1Cl` the “activity change, negative = cytotoxicity” value was -9.4% (inactive). For `CNC(=O)c1ccc(NC(=O)c2cc(S(=O)(=O)N(C)C)ccc2N2CCCC2)cc1`, the “activity change, negative = cytotoxicity” value was -3.29% (inactive). For `O=C(CCCOc1ccc(Br)cc1)NNC(=O)c1ccncc1`, the “activity change, negative = cytotoxicity” value was 5.12% (inactive). In the case of `COc1ccc(-c2nc(CS(=O)(=O)CC(=O)NCCc3ccccc3)c(C)o2)cc1`, the “activity change, negative = cytotoxicity” value is reported as -6.93% (inactive). For `CCOc1ccc(C(C)=O)cc1COC(=O)c1cc([N+](=O)[O-])ccc1N1CCOCC1`, the “activity change, negative = cytotoxicity” value was -20.4% (inactive). With `CCCn1c(=N)c(C(=O)NCc2ccc3c(c2)OCO3)cc2c(=O)n3cccc(C)c3nc21` the “activity change, negative = cytotoxicity” value was -9.2% (inactive). For `COc1cc(-c2cc(=O)c3c(O)c(OC)c(OC)cc3o2)cc(OC)c1O`, the “activity change, negative = cytotoxicity” value was -8.86% (inactive). With `COC(=O)c1cc(Cl)c(NC(=O)c2cc3ccccc3o2)cc1OC` the “activity change, negative = cytotoxicity” value was 8.12% (inactive). In the case of `COc1cc2[nH]c(=O)n(CCCC(=O)NC3CCCCC3)c(=O)c2cc1OC`, the “activity change, negative = cytotoxicity” value is reported as -1.25% (inactive). For `CCCn1nnc(NC(=O)C(c2ccccc2)c2ccccc2)n1`, the “activity change, negative = cytotoxicity” value was -16.2% (inactive). With `Cc1nc(SCC(=O)N2CCCC2=O)nc(C)c1C` the “activity change, negative = cytotoxicity” value was 5.18% (inactive). For `O=S(=O)(Nn1cnnc1)c1ccccc1`, the “activity change, negative = cytotoxicity” value was 6.03% (inactive). In the case of `COc1ccc2nc3ccccc3nc2c1NC(=O)c1ccc(Cl)cc1`, the “activity change, negative = cytotoxicity” value is reported as 1.12% (inactive). For `CCC1=Nc2cc(C(=O)NCc3ccco3)ccc2Sc2ccc(C)cc21`, the “activity change, negative = cytotoxicity” value was -20.2% (inactive). For `COc1cccc(-c2cc(NC=O)c3ncc(-c4cc(OC)c(OC)c(OC)c4)n3c2)c1`, the “activity change, negative = cytotoxicity” value was -12.9% (inactive). With `CCOc1ccc(NC(=O)CN(C)C(=O)c2cc(S(=O)(=O)N3CCCCC3)ccc2Cl)cc1OCC` the “activity change, negative = cytotoxicity” value was 9.74% (inactive). For `N#Cc1c(-c2ccccc2)cc(C2CC2)nc1SCC(=O)c1cccs1`, the “activity change, negative = cytotoxicity” value was 2.29% (inactive). In the case of `CCC(C)n1c(-c2cccs2)nc2nc3ccccc3nc21` (stereo not drawn), the “activity change, negative = cytotoxicity” value is reported as -14.9% (inactive). For `CN(C)c1ccc(/C=C2\SC(=O)N(CCc3nnc(N)s3)C2=O)cc1`, the “activity change, negative = cytotoxicity” value was -1.54% (inactive). With `O=C(NCc1cccnc1)NC1(C(F)(F)F)Oc2ccc(Cl)cc2O1` (stereo not drawn) the “activity change, negative = cytotoxicity” value was 0.018% (inactive). For `CCN(CC(=O)Nc1c(F)cccc1F)C(=O)c1cccc(-n2cccc2)c1`, the “activity change, negative = cytotoxicity” value was 0.82% (inactive). In the case of `C=CCNc1sc(C(=O)c2ccc(Br)s2)c(N)c1C#N`, the “activity change, negative = cytotoxicity” value is reported as -3.79% (inactive). In the case of `Cc1cc(C(=O)Nc2c(F)c(F)c(F)c(F)c2F)n(-c2ccccc2)n1`, the “activity change, negative = cytotoxicity” value is reported as -23.7% (inactive).
